# About 7,900 targets were measured; listed, in parts, are those with a hit and a random draw of the rest. About 0.6% of all pairs of compound and target were hits. A number with no mark means an inactive call.
# How the values were obtained:
# Experiment in all cases: log2 fold change, soluble protein after heating vs DMSO (PISA); higher = thermal stabilisation; K562 cells, 10 uM, 30 min; active = over 0.2 and 3.5 SD of the protein, either way, in both replicates (recomputed)
# ZC3H8 = ZC3H8 (UniProt Q8N5P1)
# How it was run: (§1)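 For each measurement, 10 μM compound was applied for 30 min to K562 cells at 2×10^6 cells/mL. Aliquots were heated for 3 min across 48°C-58°C, pooled, and extracted in PBS with 0.5% NP-40 at 4°C; the supernatant after 21,000xg for 90 min was soluble protein. This was quantified by TMTpro 16plex LC-MS/MS with channel sums equalised, and thermal stability was reported relative to control samples from duplicates, on a log2 fold-change scale.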
# ZC3HC1 = ZC3HC1 (UniProt Q86WB0)
# How it was run: as §1
# ZCCHC9 = ZCCHC9 (UniProt Q8N567)
# How it was run: as §1
# ZDHHC17 = ZDHHC17 (UniProt Q8IUH5)
# How it was run: as §1
# ZDHHC20 = ZDHHC20 (UniProt Q5W0Z9)
# How it was run: as §1
# ZDHHC5 = ZDHHC5 (UniProt Q9C0B5)
# How it was run: as §1
# ZDHHC7 isoform 2 = ZDHHC7 isoform 2 (UniProt Q9NXF8)
# How it was run: as §1
# ZDHHC8 isoform 3 = ZDHHC8 isoform 3 (UniProt Q9ULC8)
# How it was run: as §1
# ZEB2 = ZEB2 (UniProt O60315)
# How it was run: as §1
# ZER1 = ZER1 (UniProt Q7Z7L7)
# How it was run: as §1
# ZFAND5 = ZFAND5 (UniProt O76080)
# How it was run: as §1
# ZFAND6 = ZFAND6 (UniProt Q6FIF0)
# How it was run: as §1
# ZFP91 = ZFP91 (UniProt Q96JP5)
# How it was run: as §1
# ZFPL1 = ZFPL1 (UniProt O95159)
# How it was run: as §1
# ZMAT2 = ZMAT2 (UniProt Q96NC0)
# How it was run: as §1
# ZMYM1 = ZMYM1 (UniProt Q5SVZ6)
# How it was run: as §1
# ZMYM3 = ZMYM3 (UniProt Q14202)
# How it was run: as §1
# ZNF143 = ZNF143 (UniProt P52747)
# How it was run: as §1
# ZDHHC6 = ZDHHC6 (UniProt Q9H6R6)
# How it was run: as §1
# ZFP91, sequence (Q96JP5 whole entry, looked up): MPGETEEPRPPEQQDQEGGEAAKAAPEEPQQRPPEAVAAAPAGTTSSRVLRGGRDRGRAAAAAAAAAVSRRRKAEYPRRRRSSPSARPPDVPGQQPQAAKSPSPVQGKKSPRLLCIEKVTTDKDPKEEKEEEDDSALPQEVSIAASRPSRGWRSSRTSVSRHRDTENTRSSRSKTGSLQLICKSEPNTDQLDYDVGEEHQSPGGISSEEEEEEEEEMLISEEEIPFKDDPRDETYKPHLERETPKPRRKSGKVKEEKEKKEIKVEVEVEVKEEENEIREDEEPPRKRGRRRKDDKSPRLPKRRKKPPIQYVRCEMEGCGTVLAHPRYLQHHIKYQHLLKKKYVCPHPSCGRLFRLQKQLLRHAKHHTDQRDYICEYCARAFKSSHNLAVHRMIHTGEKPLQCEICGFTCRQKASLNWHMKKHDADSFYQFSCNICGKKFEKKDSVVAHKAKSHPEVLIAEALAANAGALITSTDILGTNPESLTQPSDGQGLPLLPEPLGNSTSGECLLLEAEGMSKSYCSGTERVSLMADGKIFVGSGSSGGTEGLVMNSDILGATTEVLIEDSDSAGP
# ZDHHC8 isoform 3, sequence (Q9ULC8 whole entry, looked up, canonical isoform): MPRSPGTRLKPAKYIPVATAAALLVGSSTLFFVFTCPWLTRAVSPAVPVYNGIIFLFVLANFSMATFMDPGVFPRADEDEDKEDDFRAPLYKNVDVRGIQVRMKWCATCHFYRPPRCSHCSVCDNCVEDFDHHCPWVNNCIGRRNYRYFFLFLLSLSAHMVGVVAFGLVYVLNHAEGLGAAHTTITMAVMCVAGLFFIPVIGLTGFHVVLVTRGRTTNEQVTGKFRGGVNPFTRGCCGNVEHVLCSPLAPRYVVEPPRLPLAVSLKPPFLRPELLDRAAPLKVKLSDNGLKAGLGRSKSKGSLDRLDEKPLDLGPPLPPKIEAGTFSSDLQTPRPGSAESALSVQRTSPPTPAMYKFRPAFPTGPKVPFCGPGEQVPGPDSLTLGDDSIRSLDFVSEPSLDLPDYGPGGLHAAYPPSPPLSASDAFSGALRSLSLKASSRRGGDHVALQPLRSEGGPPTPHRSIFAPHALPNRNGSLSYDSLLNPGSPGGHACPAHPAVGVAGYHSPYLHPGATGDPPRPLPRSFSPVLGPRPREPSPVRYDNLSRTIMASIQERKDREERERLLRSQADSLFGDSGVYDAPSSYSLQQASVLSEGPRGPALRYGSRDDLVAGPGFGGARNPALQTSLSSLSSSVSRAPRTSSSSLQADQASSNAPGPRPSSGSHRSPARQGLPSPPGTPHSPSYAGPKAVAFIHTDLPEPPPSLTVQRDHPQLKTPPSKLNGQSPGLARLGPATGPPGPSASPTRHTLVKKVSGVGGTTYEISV
# ZNF143, sequence (P52747 whole entry, looked up): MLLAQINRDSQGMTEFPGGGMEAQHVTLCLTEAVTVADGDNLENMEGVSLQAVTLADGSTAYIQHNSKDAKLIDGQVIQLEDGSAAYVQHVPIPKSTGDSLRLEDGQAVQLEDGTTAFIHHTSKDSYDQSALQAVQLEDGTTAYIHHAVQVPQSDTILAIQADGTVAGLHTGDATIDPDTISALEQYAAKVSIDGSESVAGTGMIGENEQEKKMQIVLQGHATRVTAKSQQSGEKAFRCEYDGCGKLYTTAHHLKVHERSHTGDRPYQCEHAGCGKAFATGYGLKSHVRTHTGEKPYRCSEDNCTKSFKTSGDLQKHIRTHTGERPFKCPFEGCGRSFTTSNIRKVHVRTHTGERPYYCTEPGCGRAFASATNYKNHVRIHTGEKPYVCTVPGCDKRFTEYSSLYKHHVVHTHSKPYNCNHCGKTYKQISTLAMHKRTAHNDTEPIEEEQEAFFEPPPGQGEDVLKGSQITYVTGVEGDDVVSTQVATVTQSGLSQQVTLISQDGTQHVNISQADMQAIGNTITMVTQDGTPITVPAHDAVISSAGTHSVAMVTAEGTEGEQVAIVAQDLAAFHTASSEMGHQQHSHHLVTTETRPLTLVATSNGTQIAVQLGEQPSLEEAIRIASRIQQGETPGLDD
# ZCCHC9, sequence (Q8N567 whole entry, looked up): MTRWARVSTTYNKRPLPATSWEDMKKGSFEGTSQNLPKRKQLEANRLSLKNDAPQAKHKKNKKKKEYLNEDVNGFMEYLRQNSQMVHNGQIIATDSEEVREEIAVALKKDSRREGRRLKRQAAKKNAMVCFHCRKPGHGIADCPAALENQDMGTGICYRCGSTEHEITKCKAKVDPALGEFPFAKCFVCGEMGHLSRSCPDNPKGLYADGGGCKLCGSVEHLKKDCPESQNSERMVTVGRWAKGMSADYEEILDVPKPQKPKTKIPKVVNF
# ZDHHC5, sequence (Q9C0B5 whole entry, looked up): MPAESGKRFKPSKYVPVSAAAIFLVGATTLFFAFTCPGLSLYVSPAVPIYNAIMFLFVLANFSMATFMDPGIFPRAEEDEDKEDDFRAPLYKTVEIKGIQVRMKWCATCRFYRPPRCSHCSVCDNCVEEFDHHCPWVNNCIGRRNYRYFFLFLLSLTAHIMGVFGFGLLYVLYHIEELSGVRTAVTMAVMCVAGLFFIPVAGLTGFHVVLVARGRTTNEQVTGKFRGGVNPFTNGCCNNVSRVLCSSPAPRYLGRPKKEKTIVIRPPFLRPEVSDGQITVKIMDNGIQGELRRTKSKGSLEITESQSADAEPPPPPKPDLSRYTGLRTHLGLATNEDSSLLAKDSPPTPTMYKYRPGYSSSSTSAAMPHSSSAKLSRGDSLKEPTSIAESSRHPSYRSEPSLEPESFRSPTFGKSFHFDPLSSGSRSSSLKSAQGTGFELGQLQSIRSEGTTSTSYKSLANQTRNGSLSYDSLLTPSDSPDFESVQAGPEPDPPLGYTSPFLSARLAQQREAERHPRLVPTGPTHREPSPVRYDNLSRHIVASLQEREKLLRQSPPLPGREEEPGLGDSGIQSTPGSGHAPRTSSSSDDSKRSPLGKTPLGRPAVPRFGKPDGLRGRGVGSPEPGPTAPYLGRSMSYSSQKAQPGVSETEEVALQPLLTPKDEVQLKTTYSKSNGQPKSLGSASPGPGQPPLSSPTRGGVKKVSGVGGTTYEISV
# ZEB2, sequence (O60315 whole entry, looked up): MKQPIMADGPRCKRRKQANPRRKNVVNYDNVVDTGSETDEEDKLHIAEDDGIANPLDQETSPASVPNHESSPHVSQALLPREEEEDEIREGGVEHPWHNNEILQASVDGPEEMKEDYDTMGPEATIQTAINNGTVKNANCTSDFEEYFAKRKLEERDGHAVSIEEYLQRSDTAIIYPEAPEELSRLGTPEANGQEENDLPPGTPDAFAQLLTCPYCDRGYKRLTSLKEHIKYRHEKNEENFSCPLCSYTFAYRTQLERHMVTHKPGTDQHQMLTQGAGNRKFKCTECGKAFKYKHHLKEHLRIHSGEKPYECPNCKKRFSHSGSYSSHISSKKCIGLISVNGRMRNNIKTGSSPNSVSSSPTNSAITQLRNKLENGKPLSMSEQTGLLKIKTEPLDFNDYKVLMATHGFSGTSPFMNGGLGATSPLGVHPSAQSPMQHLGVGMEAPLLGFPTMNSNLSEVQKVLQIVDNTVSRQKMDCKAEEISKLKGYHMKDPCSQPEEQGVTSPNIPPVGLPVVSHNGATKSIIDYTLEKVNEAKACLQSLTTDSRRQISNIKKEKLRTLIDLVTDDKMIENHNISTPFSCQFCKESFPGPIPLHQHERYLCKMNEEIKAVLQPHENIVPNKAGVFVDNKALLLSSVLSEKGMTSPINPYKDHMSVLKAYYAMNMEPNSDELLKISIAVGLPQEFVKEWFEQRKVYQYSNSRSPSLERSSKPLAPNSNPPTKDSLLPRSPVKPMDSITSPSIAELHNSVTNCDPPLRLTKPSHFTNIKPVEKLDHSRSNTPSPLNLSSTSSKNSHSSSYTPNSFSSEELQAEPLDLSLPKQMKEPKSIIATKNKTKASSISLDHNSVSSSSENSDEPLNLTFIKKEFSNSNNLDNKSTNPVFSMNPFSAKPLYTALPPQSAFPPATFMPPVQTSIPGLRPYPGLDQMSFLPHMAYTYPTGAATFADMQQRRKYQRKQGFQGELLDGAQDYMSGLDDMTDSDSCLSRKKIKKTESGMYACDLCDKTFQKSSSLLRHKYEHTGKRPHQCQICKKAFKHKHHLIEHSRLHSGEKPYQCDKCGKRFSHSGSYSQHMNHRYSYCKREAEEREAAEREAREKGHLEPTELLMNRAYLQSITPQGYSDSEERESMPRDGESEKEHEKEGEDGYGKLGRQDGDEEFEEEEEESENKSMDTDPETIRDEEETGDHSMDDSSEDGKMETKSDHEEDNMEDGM
# ZFAND6, sequence (Q6FIF0 whole entry, looked up): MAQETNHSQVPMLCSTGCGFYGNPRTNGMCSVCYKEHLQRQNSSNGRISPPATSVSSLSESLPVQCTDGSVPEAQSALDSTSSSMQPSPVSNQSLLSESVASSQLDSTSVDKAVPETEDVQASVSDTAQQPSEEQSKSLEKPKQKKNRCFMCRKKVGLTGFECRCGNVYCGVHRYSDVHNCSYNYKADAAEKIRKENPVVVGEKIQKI
# ZC3H8, sequence (Q8N5P1 whole entry, looked up): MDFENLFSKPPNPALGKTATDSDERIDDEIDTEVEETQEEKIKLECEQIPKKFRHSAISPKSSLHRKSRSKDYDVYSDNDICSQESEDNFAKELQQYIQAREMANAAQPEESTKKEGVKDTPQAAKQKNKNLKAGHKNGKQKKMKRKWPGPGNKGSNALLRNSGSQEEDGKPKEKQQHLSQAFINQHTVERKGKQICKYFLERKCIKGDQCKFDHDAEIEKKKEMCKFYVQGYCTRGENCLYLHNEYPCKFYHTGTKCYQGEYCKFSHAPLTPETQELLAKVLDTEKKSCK
# ZDHHC7 isoform 2, sequence (Q9NXF8 whole entry, looked up, canonical isoform): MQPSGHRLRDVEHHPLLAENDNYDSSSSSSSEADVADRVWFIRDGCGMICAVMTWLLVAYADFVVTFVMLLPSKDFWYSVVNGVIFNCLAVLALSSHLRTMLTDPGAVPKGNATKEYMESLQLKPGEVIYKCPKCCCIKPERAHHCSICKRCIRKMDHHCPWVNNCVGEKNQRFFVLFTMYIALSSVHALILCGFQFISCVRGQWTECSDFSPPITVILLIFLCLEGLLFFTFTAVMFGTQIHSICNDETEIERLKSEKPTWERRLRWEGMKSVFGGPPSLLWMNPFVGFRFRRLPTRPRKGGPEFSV
SMILES,log2 fold change (ZC3H8),log2 fold change (ZC3HC1),log2 fold change (ZCCHC9),log2 fold change (ZDHHC17),log2 fold change (ZDHHC20),log2 fold change (ZDHHC5),log2 fold change (ZDHHC7 isoform 2),log2 fold change (ZDHHC8 isoform 3),log2 fold change (ZEB2),log2 fold change (ZER1),log2 fold change (ZFAND5),log2 fold change (ZFAND6),log2 fold change (ZFP91),log2 fold change (ZFPL1),log2 fold change (ZMAT2),log2 fold change (ZMYM1),log2 fold change (ZMYM3),log2 fold change (ZNF143),log2 fold change (ZDHHC6)
COc1cc2ncnc(Nc3ccc(F)c(Cl)c3)c2cc1OCCCN1CCOCC1 [gefitinib],0.021,0.004,-0.062,0.04,-0.067,0.031,0.062,0.023,-0.086,-0.031,-0.006,-0.005,0.02,0.065,-0.021,0.014,0.034,-0.098,
O=C(CCCCCCNC(=O)c1cnc(N(c2ccccc2)c2ccccc2Cl)nc1)NO [citarinostat],-0.059,0.125,-0.161,-0.17,-0.028,-0.022,-0.037,,,0.192,0,-0.081,-0.053,0.046,0.085,-0.07,-0.033,0.033,0.149
Cc1cccc(CC(=O)N2CCc3c2ccc(-c2cn(C)c4ncnc(N)c24)c3F)n1,0.026,0.029,-0.048,-0.082,0.021,-0.067,-0.06,,,0.369,-0.032,-0.014,-0.037,-0.041,-0.037,-0.036,-0.121,0.027,0.097
Cc1ncc(-c2ccnc(Nc3ccc(S(C)(=O)=O)cc3)n2)n1C(C)C,0.036,-0.01,0.005,-0.022,0.022,-0.009,0.059,-0.014,-0.05,0.058,-0.099,-0.031,-0.035,-0.01,-0.027,-0.033,-0.009,0.074,
NC(=O)c1ccc2nc(-c3ccc(Oc4ccc(Cl)cc4)cc3)[nH]c2c1,0.027,-0.034,0.025,-0.046,0.14,0.027,0.022,,0.029,-0.311,-0.013,0.003,0.017,0.055,0.019,-0.135,-0.02,0.039,
Cc1ccc2c(=O)c3ccccc3n(CCCN)c2c1C,-0.277,-0.091,-0.187,0.037,0.028,0.08,0.005,0.02,-0.476 (active),-0.017,-0.095,0,-0.432 (active),0.079,-0.04,0.024,-0.058,-0.043,
Cc1cccc(-c2[nH]c(C(C)(C)C)nc2-c2ccc3nccnc3c2)n1,-0.176,0.119,-0.133,-0.095,-0.007,-0.013,0.335,-0.03,0.031,-0.248,0.007,-0.088,-0.069,0.032,0.088,0.042,-0.038,0.021,
C[C@@H](Oc1cc(-c2cnn(C3CCNCC3)c2)cnc1N)c1c(Cl)ccc(F)c1Cl [crizotinib],0.089,-0.109,0.032,-0.064,0.017,0.075,-0.131,-0.187,-0.141,0.084,-0.085,-0.041,0,0.107,0.098,-0.017,0.04,-0.06,
